Results as given in the supplement of paper PMC10498489.
About 330 (14%) of roughly 2,300 compounds showed activity.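 How the source made its calls: active = median modified Z-score above 1.96; inactive = 1.96 or below.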 The list is a sample of the results.

The molecules below were run on HepG2 Srxn1-GFP reporter cells (+30 nM CDDO-Me) (assay: Srxn1-GFP intensity median modified Z-score relative to plate median; higher = stronger NRF2 / oxidative stress reporter activation, active = hit call of the paper). Conditions: 10 µM; exposure time: 24h.
Summary of the method: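 In 96-well plates holding 20,000 HepG2 Srxn1-GFP BAC reporter cells per well, compound at 10 μM and an NRF2 activator at 30 nM were added together for 24 h, with DMSO at ≤0.1%, across three replicate plates. After fixation in formaldehyde and Hoechst staining, confocal images were analysed cell by cell for cytoplasmic GFP, and images containing under 100 cells were excluded. Values are replicate medians of the per-plate modified Z-score of GFP intensity, scaled by 1.4826 × median absolute deviation.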
With `Cc1c(NC(=O)c2ccsc2)c(=O)n(-c2ccccc2)n1C` the “Srxn1-GFP intensity median modified Z-score” value was 0.403 (inactive).
With `O=C(CCc1ccccc1)NCCO` the “Srxn1-GFP intensity median modified Z-score” value was 1.29 (inactive).
With `COc1cnc(=NS(=O)(=O)c2ccc(N)cc2)[nH]c1` [euspeclibcmpd408] the “Srxn1-GFP intensity median modified Z-score” value was -0.161 (inactive).
With `Cc1cc(=O)oc2cc(O)ccc12` [euspeclibcmpd929] the “Srxn1-GFP intensity median modified Z-score” value was 0.128 (inactive).
With `CCOC(=O)OC(C)OC(=O)C1N2C(=O)C(NC(=O)C(N)c3ccccc3)C2SC1(C)C` (stereo not drawn) [euspeclibcmpd983] the “Srxn1-GFP intensity median modified Z-score” value was 0.627 (inactive).
In the case of `c1ccc2[nH]c(-c3cscn3)nc2c1` [euspeclibcmpd291], the “Srxn1-GFP intensity median modified Z-score” value is reported as -0.321 (inactive).
With `Cc1cccc(Nc2ccccc2C(=O)O)c1C` [euspeclibcmpd373] the “Srxn1-GFP intensity median modified Z-score” value was 2.69 (active).
With `CC(=O)C(N)C(O)O` (stereo not drawn) [euspeclibcmpd2348] the “Srxn1-GFP intensity median modified Z-score” value was -0.525 (inactive).
With `CC(NS(=O)(=O)c1cccc(Cl)c1)C1CCCO1` (stereo not drawn) the “Srxn1-GFP intensity median modified Z-score” value was 1.74 (inactive).
For `Cc1ccc(Cl)c(Nc2ccccc2C(=O)O)c1Cl` [euspeclibcmpd2058], the “Srxn1-GFP intensity median modified Z-score” value was 0.0269 (inactive).
For `C1N2CN3CN1CN(C2)C3` [euspeclibcmpd187], the “Srxn1-GFP intensity median modified Z-score” value was 9.99 (active).
For `CC1OC(n2cc(F)c(=O)[nH]c2=O)C(O)C1O` (stereo not drawn) [euspeclibcmpd1997], the “Srxn1-GFP intensity median modified Z-score” value was -0.334 (inactive).
`CN1C(C(=O)N=c2cccc[nH]2)C(=O)c2sccc2S1(=O)=O` (stereo not drawn) [euspeclibcmpd536] was tested, and the “Srxn1-GFP intensity median modified Z-score” value was -0.404 (inactive).
With `COc1ccc(CCN2CCC(N=c3[nH]c4ccccc4n3Cc3ccc(F)cc3)CC2)cc1` [euspeclibcmpd1296] the “Srxn1-GFP intensity median modified Z-score” value was -0.744 (inactive).
`CNC(C)[C@@H]1CC[C@@H](N)[C@@H](OC2[C@@H](N)C[C@@H](N)[C@H](OC3OC[C@](C)(O)[C@H](NC)[C@H]3O)[C@H]2O)O1` (stereo partly drawn) [euspeclibcmpd820] was tested, and the “Srxn1-GFP intensity median modified Z-score” value was -0.00227 (inactive).
With `Cc1cccc(Nc2ccccc2C(=O)O)c1C` the “Srxn1-GFP intensity median modified Z-score” value was 0.337 (inactive).
`COC(=O)/C=C/C(=O)OC` [euspeclibcmpd923] was tested, and the “Srxn1-GFP intensity median modified Z-score” value was 6.34 (active).
For `CC(=O)OCC(=O)[C@@]1(O)[C@H](C)CC2C3CC=C4CC(=O)C=C[C@]4(C)[C@@]3(F)[C@@H](O)C[C@@]21C` (stereo partly drawn) [euspeclibcmpd2125], the “Srxn1-GFP intensity median modified Z-score” value was -0.395 (inactive).
`Clc1ccc(COC(Cn2ccnc2)c2ccc(Cl)cc2Cl)cc1` (stereo not drawn) [euspeclibcmpd413] was tested, and the “Srxn1-GFP intensity median modified Z-score” value was 15.1 (active).
In the case of `NCCCCC(NC(CCc1ccccc1)C(=O)O)C(=O)N1CCCC1C(=O)O` (stereo not drawn) [euspeclibcmpd423], the “Srxn1-GFP intensity median modified Z-score” value is reported as 0.0552 (inactive).
In the case of `OC[C@@H](O)[C@@H](O[C@@H]1O[C@H](CO)[C@@H](O)[C@H](O)[C@H]1O)[C@H](O)[C@@H](O)CO` [euspeclibcmpd2177], the “Srxn1-GFP intensity median modified Z-score” value is reported as -0.452 (inactive).
With `Cc1ccc(C)c(N2C(=O)c3ccc(C(=O)OCC(=O)N4CCc5ccccc54)cc3C2=O)c1` the “Srxn1-GFP intensity median modified Z-score” value was 1.06 (inactive).
In the case of `O=c1c(-c2ccc(Br)cc2)coc2cc(O)ccc12`, the “Srxn1-GFP intensity median modified Z-score” value is reported as 0.373 (inactive).
`CC(C)(C)NC(=O)C1CCC2C3CCC4NC(=O)C=C[C@]4(C)C3CC[C@]12C` (stereo partly drawn) [euspeclibcmpd849] was tested, and the “Srxn1-GFP intensity median modified Z-score” value was -0.292 (inactive).
`COC(=O)/C(=C1\OC(=O)C(c2ccccc2)C1=O)c1ccccc1` (stereo not drawn) [euspeclibcmpd1487] was tested, and the “Srxn1-GFP intensity median modified Z-score” value was 1.05 (inactive).
With `NC(=O)C(c1ccccc1)(c1ccccc1)C1CCN(CCc2ccc3c(c2)CCO3)C1` (stereo not drawn) [euspeclibcmpd914] the “Srxn1-GFP intensity median modified Z-score” value was -0.0168 (inactive).
With `Cc1cc(O)c2c(c1)C(=O)c1cc(O)cc(O)c1C2=O` [euspeclibcmpd1604] the “Srxn1-GFP intensity median modified Z-score” value was 0.573 (inactive).
For `CC1(C)SC2C(NC(=O)C(C(=O)O)c3ccccc3)C(=O)N2C1C(=O)O` (stereo not drawn) [euspeclibcmpd2333], the “Srxn1-GFP intensity median modified Z-score” value was 0.114 (inactive).
For `C[n+]1cccc(C(=O)O)c1` [euspeclibcmpd1706], the “Srxn1-GFP intensity median modified Z-score” value was -0.33 (inactive).
With `COC(=O)N=c1[nH]c2ccc(C(=O)c3ccc(F)cc3)cc2[nH]1` [euspeclibcmpd2318] the “Srxn1-GFP intensity median modified Z-score” value was 8.09 (active).
With `O=c1oc2cc(O)ccc2s1` [euspeclibcmpd1146] the “Srxn1-GFP intensity median modified Z-score” value was 5.96 (active).
`CC(C)(Oc1ccc(Cl)cc1)C(=O)O` [euspeclibcmpd1029] was tested, and the “Srxn1-GFP intensity median modified Z-score” value was -0.706 (inactive).
In the case of `CC(=O)C(N)C(O)O` (stereo not drawn) [euspeclibcmpd1109], the “Srxn1-GFP intensity median modified Z-score” value is reported as -0.112 (inactive).
In the case of `COc1ccc(SCC(=O)c2ccc(O)cc2O)cc1`, the “Srxn1-GFP intensity median modified Z-score” value is reported as 1.51 (inactive).
With `CC(NC(CCc1ccccc1)C(=O)O)C(=O)N1Cc2ccccc2CC1C(=O)O` (stereo not drawn) [euspeclibcmpd841] the “Srxn1-GFP intensity median modified Z-score” value was -0.626 (inactive).
For `COC(=O)[C@H]1[C@H]2C[C@@H]3c4[nH]c5cc(OC)ccc5c4CCN3C[C@H]2C[C@@H](OC(=O)c2cc(OC)c(OC)c(OC)c2)[C@@H]1OC` [euspeclibcmpd2385], the “Srxn1-GFP intensity median modified Z-score” value was 6.53 (active).
`CCCC[C@@H](CC)COC(=O)C(C#N)=C(c1ccccc1)c1ccccc1` [euspeclibcmpd936] was tested, and the “Srxn1-GFP intensity median modified Z-score” value was 0.649 (inactive).
For `CN[C@@H]1C(OC2[C@H](O[C@H]3[C@H](O)[C@@H](O)[C@H](N=C(N)N)[C@@H](O)[C@@H]3N=C(N)N)OC(C)[C@]2(O)CO)OC(CO)C(O)C1O` (stereo partly drawn) [euspeclibcmpd500], the “Srxn1-GFP intensity median modified Z-score” value was 0.194 (inactive).
`CC(C)=CCCC1(C)C=Cc2c(O)c3c(c(CC=C(C)C)c2O1)OC12C(CC4CC1C(C)(C)OC2(C=CC(C)C(=O)O)C4O)C3=O` (stereo not drawn) [euspeclibcmpd1941] was tested, and the “Srxn1-GFP intensity median modified Z-score” value was 50.9 (active).
`CCCCCCCCCc1ccc(OCCOCCOCCOCCOCCOCCOCCOCCOCCO)cc1` [euspeclibcmpd736] was tested, and the “Srxn1-GFP intensity median modified Z-score” value was 18.5 (active).
In the case of `CO[C@@]1(NC(=O)CSCC#N)C(=O)N2C(C(=O)O)=C(CSc3nnnn3C)CSC21` (stereo partly drawn) [euspeclibcmpd2252], the “Srxn1-GFP intensity median modified Z-score” value is reported as 1.04 (inactive).
In the case of `COc1ccc(C)cc1CN1CCN(C(c2ccc(F)cc2)c2ccc(F)cc2)CC1`, the “Srxn1-GFP intensity median modified Z-score” value is reported as 1.38 (inactive).
`CC(OC(=O)c1cc(Cl)ccc1O)C(=O)Nc1ccc([N+](=O)[O-])cc1Cl` (stereo not drawn) was tested, and the “Srxn1-GFP intensity median modified Z-score” value was 1.24 (inactive).
With `C[N+](C)(C)CCOP(=O)(O)OP(=O)(O)OC[C@H]1OC(n2ccc(=N)[nH]c2=O)[C@H](O)[C@@H]1O` (stereo partly drawn) [euspeclibcmpd812] the “Srxn1-GFP intensity median modified Z-score” value was -0.665 (inactive).
With `O=C(Oc1cccc2cccnc12)c1ccccc1Cl` the “Srxn1-GFP intensity median modified Z-score” value was 1.65 (inactive).
In the case of `CN(C)CCCN1c2ccccc2Sc2ccccc21` [euspeclibcmpd252], the “Srxn1-GFP intensity median modified Z-score” value is reported as 0.744 (inactive).
In the case of `CCCCc1oc2ccccc2c1C(=O)c1cc(I)c(OCCN(CC)CC)c(I)c1` [euspeclibcmpd976], the “Srxn1-GFP intensity median modified Z-score” value is reported as -0.752 (inactive).
With `O=C(NCCCCN1CCOCC1)c1ccc(F)cc1` the “Srxn1-GFP intensity median modified Z-score” value was 0.352 (inactive).
